The values that follow come from PubChem BioAssay (NCATS).

Inconclusive results are not listed. Activity calls are given as the source filed them. Unless noted, the call rests on the fitted dose curve; in most records, active means well fitted curve in the direction sought with a large enough effect; inconclusive means small, poorly fitted or top-dose-only effect, or another doubt; inactive means no such curve, though single readings can be large; an effect the other way counts as inactive or inconclusive.

A short description of assay [1]: qHTS profiling of the MIPE4 collection as inhibitors of Plasmodium falciparum (3D7) proliferation (AID 743344; call rule not given here;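 further: scaled between DMSO vehicle wells and 0.29 µM artemisinin as full inhibition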). The note with it: P. falciparum 3D7 in erythrocytes, SYBR Green DNA fluorescence, 72 h; at 28.5 µM. In a few lines:
(§1)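 Erythrocytes infected with P. falciparum (0.3% parasitemia, 2.5% hematocrit) incubated with compounds 72 h at 37 C, 5% CO2. Lysis with saponin/Triton buffer containing SYBR Green I, overnight at room temperature in the dark; DNA fluorescence (485/535 nm) normalised to 0.29 uM artemisinin and DMSO.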
(Quantitative high-throughput screening tests each substance at several concentrations.)

A short description of assay [2]: qHTS profiling of the MIPE4 collection as inhibitors of Plasmodium falciparum (DD2) proliferation (AID 743345; call rule not given here). Conditions: P. falciparum Dd2 in erythrocytes, SYBR Green DNA, 72 h; at 28.5 µM. In a few lines:
as §1

Assay [3] in a line: qHTS profiling of the MIPE4 collection as inhibitors of Plasmodium falciparum (DD2) proliferation (Rep 2) (AID 743346; call rule not given here). Conditions: P. falciparum Dd2 in erythrocytes, SYBR Green DNA, 72 h; at 28.5 µM. In a few lines: as §1
A short description of assay [4]: qHTS profiling of the MIPE4 collection as inhibitors of Plasmodium falciparum (HB3) proliferation (AID 743347; call rule not given here;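 further: plate controls were DMSO vehicle wells for no effect and artemisinin wells for full effect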). The note with it: P. falciparum HB3 in erythrocytes, SYBR Green DNA, 72 h; at 28.5 µM. In a few lines:
as §1

Assay [5] is described as follows: qHTS assay to identify small molecule inhibitors of chordoma cells - UCH-1 (AID 1259355). Further: on the % scale 0 is the no-effect control and ±100 the full control effect; nearly all actives have a fitted effect of over 55% in size. In a few lines:
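Luminescent ATP read-out (CellTiter-Glo, 30min at room temperature) measured viability of UCH-1 cells exposed for 48hr to test drugs at 15 concentrations, co-dosed with a five-agent combination of auranofin, camptothecin, doxorubicin, rubitecan and topotecan.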

Assay [6] in a line: qHTS assay to identify small molecule inhibitors of chordoma cells - UCH-2 (AID 1259356). Further: on the % scale 0 is the no-effect control and ±100 the full control effect.
Assay [7] is described as follows: P-glycoprotein substrates identified in KB-8-5-11 adenocarcinoma cell line, qHTS therapeutic library screen (AID 1346987). Further: nearly all actives have a fitted effect of over 65% in size. Further: potency means the concentration at half of the fitted maximal effect. Conditions: outcome: dose series up to 44.5 µM unless noted. In outline:
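KB-8-5-11: colchicine-selected sub-line of KB-3-1 over-expressing P-gp; assay medium lacked colchicine. 72 h drug exposure at 37 degree C, CellTiter-Glo.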

Assay [8] in a line: qHTS profiling for inhibitors of Plasmodium falciparum (3D7) proliferation (AID 743322).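 Further: infected erythrocytes exposed to compound for 72 h before lysis; 100% = DMSO vehicle wells and 0% = 0.29 µM artemisinin.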 Conditions: P. falciparum 3D7 proliferation; at 28.7 µM (top of the series) unless noted. In a few lines: as §1
Assay [9] is described as follows: qHTS profiling for inhibitors of Plasmodium falciparum (DD2) proliferation (AID 743323; call rule not given here). The note with it: lower = more inhibition; at 28.7 µM (top of the series) unless noted. In outline: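 SYBR Green fluorescence (ex 485, em 535 nm) of lysed cultures gives parasite DNA content; wells normalized to artemisinin (0.29 uM) and DMSO controls. Infected red cells: 0.3% parasitemia, 2.5% hematocrit, 72 h, 37 C.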

Assay [10] can be described thus: qHTS profiling for inhibitors of Plasmodium falciparum (HB3) proliferation (AID 743324).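 Further: 100% = DMSO vehicle wells and 0% = artemisinin-treated control wells.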 Conditions: Plasmodium falciparum HB3 blood-stage proliferation; at 28.7 µM (top of the series) unless noted. In a few lines: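 P. falciparum HB3 grown in erythrocytes (0.3% parasitemia, 2.5% hematocrit final) with compound for 72 h at 37 C, 5% CO2. Parasite DNA detected by SYBR Green after saponin/triton lysis overnight; normalized to 0.29 uM artemisinin and DMSO.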

Assay [11] can be described thus: qHTS Assay for Identifying Gametocytocidal Compounds (AID 743244).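 Further: on the % scale 0 is the no-effect control and ±100 the full control effect; actives lower the fluorescent signal which means gametocytes are killed.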 The note with it: P. falciparum 3D7 stage III-V gametocytes, alamarBlue, 72 h; max response: stronger effect = lower value. In outline: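 Viability read-out was resazurin reduction (alamarBlue, 24 h) measured at Ex 525/Em 598 nm. Beforehand, late-stage (III-V) 3D7 P. falciparum gametocytes at 20,000 cells/well were incubated with compound 72 h at 37C under 5% CO2.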

A short description of assay [12]: qHTS assay for cell viability of HEK293 cells (AID 743288). Further: on the % scale 0 is the no-effect control and ±100 the full control effect; nearly all actives have a fitted effect of over 50% in size. Conditions: ATP luminescence (CellTiter-Glo), 18 h; max response: stronger effect = lower value. In a few lines:
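Parental HEK293 cells were seeded at 2,000 cells/well, rested at least 5 h at 37 C, then exposed to compounds in DMSO for 18 h at 37 C. Viability was read as ATP-dependent luciferase luminescence after 30 min at room temperature.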

Assay [13] can be described thus: qHTS assay for cell viability of the p53RE-bla HCT-116 cell line (AID 743292). Further: on the % scale 0 is the no-effect control and ±100 the full control effect; nearly all actives have a fitted effect of over 55% in size. In a few lines:
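Compound-exposed HCT-116 (p53RE-bla) cells, 4,000 per well, were kept 16 h at 37 C following a 5 h preincubation. Cell number was estimated from total ATP by CellTiter-Glo luminescence read after 30 min at room temperature.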

`CC[C@H]1OC(=O)[C@H](C)[C@@H](O[C@H]2C[C@@](C)(OC)[C@@H](O)[C@H](C)O2)C(C)[C@@H](O[C@@H]2O[C@H](C)C[C@H](N(C)C)[C@@H]2O)[C@](C)(OC)C[C@@H](C)C(=O)[C@H](C)[C@@H](O)[C@]1(C)O` (stereo not given in full) had a parasite growth, % of DMSO control in assay [1] of 19.7%. The compound further showed a parasite growth remaining, % of DMSO control (lower = more inhibition) in assay [2] of 35.4%. Moreover, in [3], the parasite growth, % of control (lower = inhibition) came to 38.9%. In assay [4], this compound registered a growth, % of control of 37.4%. In addition, the Potency entry in assay [5], in assay [6] and in [7] was “inactive” each time.

For `C#C[C@]1(O)CC[C@@H]2[C@H]3CCC4=CC(=O)CC[C@H]4[C@H]3C(=C)C[C@@]21CC`, in [8], the remaining parasite growth % (stronger effect = lower value) was 38.1%. Further, in assay [9], the activity, percent of control is 51.3%. The remaining proliferation (% of control), lower = more inhibition in assay [10] turned out to be 25.2%. The parasite growth, % of DMSO control in assay [1] is 22.9%. The compound further displayed a parasite growth remaining, % of DMSO control (lower = more inhibition) in assay [2] of 82.2%. The same compound gave a parasite growth, % of control (lower = inhibition) in assay [3] of 66.9%. For the same compound, in assay [4], the growth, % of control is 44.4%. The Potency entry in assay [5], in assay [6] and in assay [7] was “inactive” each time.

With `C=C1CC[C@H](O)CC1=C/C=C1\CCC[C@]2(C)[C@@H]([C@H](C)CCCC(C)(C)O)CC[C@@H]12`, in assay [11], the max response was -5.02% (inactive). For the same compound, the Potency result in assay [5] and in [6] was “inactive” each time.

Consider `CC(C)[C@@H]1CC[C@@H](C)C[C@H]1O`, for which the values for the max response in assay [11] and in [12] were 20.4% (inactive) and -12.7% (inactive), respectively. Besides, in assay [13], the outcome was inactive. The Potency result in [5], in assay [6] and in assay [7] was “inactive” in each case.

For the compound `C[C@H](CCC(=O)O)[C@H]1CC[C@H]2[C@@H]3CC[C@@H]4C[C@H](O)CC[C@]4(C)[C@H]3C[C@H](O)[C@]12C`, the figures for the max response in [11] and in [12] were 6.91% (inactive) and 3.72% (inactive), respectively. In assay [13], the compound was called inactive. Also, the Potency result in assay [5], in assay [6] and in assay [7] was “inactive” each time.

Consider `C=Cc1c(C)c2cc3nc(cc4[nH]c(cc5nc(cc1[nH]2)C(C)=C5CCC(=O)OC)c(CCC(=O)O)c4C)[C@@]1(C)C3=CC=C(C(=O)OC)[C@H]1C(=O)OC`, for which the remaining parasite growth % (stronger effect = lower value) in [8] is -0.398% [at 9.63 µM]. For the same compound, the activity, percent of control in assay [9] worked out at 0.912% [at 9.63 µM]. The remaining proliferation (% of control), lower = more inhibition in assay [10] is 0.279% [at 9.63 µM]. The Potency entry in assay [5], in assay [6] and in assay [7] was “inactive” in each case.

`NC(N)=O`: the max response in assay [11] is 2.55% (inactive); in assay [12] it was 0.964% (inactive). For the same compound, the outcome in assay [13] was inactive. Also, the Potency entry in assay [5], in assay [6] and in assay [7] was “inactive” in each case.

Take `C[C@H]1[C@@H](OC(=O)CCC(=O)O)O[C@@H]2OC3(C)CC[C@H]4[C@H](C)CC[C@@H]1[C@@]24OO3`: the remaining parasite growth % (stronger effect = lower value) in [8] is -0.578%. Further, the activity, percent of control in assay [9] was -0.204%. Moreover, the remaining proliferation (% of control), lower = more inhibition in [10] was -0.191%. Moreover, the Potency result in assay [5] and in assay [6] was “inactive” each time. In assay [7], the Potency is 4.61 µM (active).

Take `C=CC(C)(O)CC/C=C(\C)CCC=C(C)C` (stereo not given): the values for the max response in assay [11] and in assay [12] were -0.0803% (inactive) and -7.81% (inactive), respectively. Also, the result in assay [13] was inactive. In addition, the Potency result in [5], in assay [6] and in [7] was “inactive” each time.

Take `O=C(CCCCCCCCCCCCC1CCCC1)Nc1ccc(S(=O)(=O)c2ccc(NC(=O)CCCCCCCCCCCCC3CCCC3)cc2)cc1`: in [11], the max response was 1.73% (inactive). The Potency result in assay [5] and in [6] was “inactive” in each case.

For the compound `CN(CCO)CC(O)Cn1cnc2c1c(=O)n(C)c(=O)n2C` (stereo not given) (tested in a mixture with another compound), the max response in assay [11] was 2.62% (inactive); in [12], -3.27% (inactive). Moreover, in assay [13], the outcome was inactive. Moreover, the Potency entry in assay [5], in assay [6] and in assay [7] was “inactive” each time.
